This is part of a sample that, as a whole, favours compounds with a hit. Of some 83,000 tested, about 20% had one in any assay.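 96-well plates, one dose, 48 hours. Percent growth reported; active if below 10.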 Values without a mark were called inactive. Activity calls are given as the source filed them.

The test relates to MDA-MB-468 breast. Description: NCI-60 one-dose screen, 48 h (100 = growth as untreated, 0 = no growth, -100 = all killed). Conditions: 10 µM unless noted.
With `O=[N+]([O-])c1ccc(N(CCO)CCO)c2c1no[n+]2[O-]`, the growth was 2.96% (active).
For the molecule `O=[N+]([O-])c1cc([N+](=O)[O-])c(Cl)cc1Cl`, the growth was -73.8% (active).
The same measure for `O=C1CCCCC1CN1CCCCC1` (stereo not drawn): 112%.
In the case of `CCCCCCCC[n+]1ccc2ccccc2c1`, the growth is 8.79% (active).
As for `CN1CCC(O)(c2ccc(F)cc2)C(C(=O)c2ccc(F)cc2)C1` (stereo not drawn), the growth was 44.2%.
`n1nc(-c2nonc2-c2nn[nH]n2)n[nH]1`: the growth is 101%.
With `Oc1ccc2c3c1O[C@H]1c4[nH]c5ccccc5c4C[C@@]4(O)C(C2)N(CC2CC2)CC[C@]314`, the growth is 90.5%.
The same measure for `CC[n+]1c(-c2ccccc2)c2cc(N)ccc2c2ccc(N)cc21`: -62.8% (active); for `Cc1c(C)c([N+](=O)[O-])c(C)c(C)c1[N+](=O)[O-]`: 95.2%; for `CCCCn1cc(C(=O)/C(C#N)=C/c2cc3ccccc3nc2Cl)c2cc(OC)ccc21`: 104%.
Consider `C[N+]12CN3CN(CN(C3)C1)C2`, for which the growth was 119%.
With `CCC1CN1P(=O)(OCCOC)N1CC1CC` (stereo not drawn), the growth is 110%.
Take `Cc1ccc(C(Cc2ccccc2)NCCO)cc1` (stereo not drawn): the growth was 96.7%.
Then `COC1[C@@H]2C[C@H]3C(C)(C)O[C@@](C/C=C(/C)C(=O)O)(C2=O)[C@]32Oc3c(CC=C(C)C)c4c(c(O)c3C(=O)[C@H]12)C=CC(C)(C)O4` (stereo partly drawn), with -65.2% (active); and `Cc1cc(N(CCCl)CCCl)ccc1/C=N\NC(=O)c1ccncc1`, with -45.6% (active); and `CNC(C)Cc1ccccc1` (stereo not drawn) (tested in a mixture with another compound), with 91.3%.
On to `CC(=O)O[C@H]1C(=O)[C@@]2(C)[C@H]([C@H](OC(=O)c3ccccc3)[C@]3(O)C[C@H](OC(=O)[C@H](OC(=O)OC[C@@H]4COC(C)(C)O4)[C@@H](NC(=O)c4ccccc4)c4ccccc4)C(C)=C1C3(C)C)[C@]1(OC(C)=O)CO[C@@H]1C[C@@H]2O`, for which the growth was -7.94% (active).
Take `OCCNC(Cc1ccccc1)c1ccc2c(c1)OCO2` (stereo not drawn): the growth is 97.7%.
Take `C/C(=C\c1cc(C(F)(F)F)nn1CCNC(=O)OC(C)(C)C)[C@@H]1C[C@@H]2O[C@]2(C)CCC[C@H](C)[C@H](O)[C@@H](C)C(=O)C(C)(C)[C@@H](O)CC(=O)O1`: the growth is 58.6%.
Then `NC1CCc2cc(O)c(O)cc2C1` (stereo not drawn), with 66%; and `O=C(Cc1ccccc1)NC(O)C(Cl)(Cl)Cl` (stereo not drawn), with 104%.
Consider `NC(=O)CNc1ccc([As]=[As]c2ccc(NCC(N)=O)cc2)cc1` (stereo not drawn), for which the growth was -6.99% (active).
The same measure for `CC1=C2[C@@H](CC1)[C@]1(C)O[C@@](C(C)C)(C[C@H]1O)[C@H]2OC(=O)C1CC1c1ccccc1` (stereo partly drawn): 94.6%; for `CCC(=O)C(CC(C)N1CCCCCC1)(c1ccccc1)c1ccccc1` (stereo not drawn): 95.6%.
Regarding `CC12CCC3C(CC=C4CC(O)CCC43C)C1C/C(=C\N1CCOCC1)C2=O` (stereo not drawn), the growth is 106%.
Then `Oc1ccc(O)c2c1C1(Cl)C(Cl)=C(Cl)C2(Cl)C1(Cl)Cl`, with 4.54% (active); and `COc1ccc(C2=N[C@@H](Cc3ccccc3)C(=O)Nc3ccsc32)cc1`, with 8.23% (active).
Then `COc1ccc2c(c1)c(-c1nc(-c3c[nH]c4ncccc34)cs1)cn2CCCCN1CCCCC1`, with -75.6% (active); and `O=C1c2ccccc2C(=O)N1[N+](=O)[O-]`, with 89.2%.
Then `CCCCCCCCCCCC1CCCC(C)N1` (stereo not drawn), with 73.3%; and `CC(Oc1ccc(-c2ccccc2)cc1)C(=O)O` (stereo not drawn), with 94.4%.
Turning to `CNC(=O)Oc1cccc(C(F)(F)F)c1`, the growth was 110%.
With `Cc1ccc(C(=O)NCCCOc2ccc(N3C(N)=NC(N)=NC3(C)C)cc2Cl)cc1S(=O)(=O)F`, the growth is 123%.
With `O=C(O)CNC(=O)c1ccccc1`, the growth was 122%.
On to `CN1C2CCC1[C@@H](COC(=O)c1ccccc1)[C@@H](O)C2` (stereo partly drawn), for which the growth is 86.1%.
Regarding `CCOC(=O)[C@@H](C)C[C@H](Cc1ccccc1)NC(=O)c1csc([C@@H](C[C@H](C(C)C)N(C)C(=O)[C@H](CCC(C)C)NC(=O)[C@H]2CCCCN2C)OC(C)=O)n1`, the growth is 5.73% (active).
`N#CCCNc1ccccc1`: the growth was 108%.
In the case of `NC(=O)c1cc([N+](=O)[O-])c(Cl)c([N+](=O)[O-])c1Cl`, the growth is -84.9% (active).

(Values after PubChem BioAssay (NCI).)
